Compound activity from PubChem.
This is a sample that favours compounds with a hit; in the whole collection about 3.4% have one here.
GPR151 activ – activators of human GPR151, primary screen, cell-based, PathHunter beta-arrestin, luminescence; PathHunter beta-arrestin GPR151 cells; activation, % at 11.2 µM; 650,000 compounds, 1% hits; in the data active = activation above about 4.9%
TEAD-YAP inh – TEAD-YAP interaction inhibition, primary screen, TEAD-YAP interaction inhibitor project, luminescence, HEK-TIYL cells; TEAD-Gal4/YAP UAS-luciferase luminescence; inhibition, % at 9.12 µM; 640,000 compounds, 1.4% hits; in the data active = inhibition above about 32%
FBW7 act – FBW7 E3 ligase activators, primary screen, biochemical, AlphaScreen, human; 650,000 compounds, 0.13% hits; AlphaScreen FBW7–phospho-cyclin E peptide binding, activator screen; F-box/WD repeat-containing protein 7 (Homo sapiens), Q969H0; normalized activity (activation), % at 26.1 µM; in the data active = normalized activity above about 1.9%;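 also: purified mutant Fbw7 with reduced substrate affinity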
MITF inh – MITF inhibitors, primary screen, biochemical, AlphaScreen, human; Microphthalmia-associated transcription factor (Homo sapiens), O75030; AlphaScreen MITF homodimerization, bead proximity signal; inhibition, % at 2.6 µM; 650,000 compounds, 0.91% hits; AID 1259374, 2018; in the data active = inhibition above about 50%
Target sequence (O75030 whole entry, looked up): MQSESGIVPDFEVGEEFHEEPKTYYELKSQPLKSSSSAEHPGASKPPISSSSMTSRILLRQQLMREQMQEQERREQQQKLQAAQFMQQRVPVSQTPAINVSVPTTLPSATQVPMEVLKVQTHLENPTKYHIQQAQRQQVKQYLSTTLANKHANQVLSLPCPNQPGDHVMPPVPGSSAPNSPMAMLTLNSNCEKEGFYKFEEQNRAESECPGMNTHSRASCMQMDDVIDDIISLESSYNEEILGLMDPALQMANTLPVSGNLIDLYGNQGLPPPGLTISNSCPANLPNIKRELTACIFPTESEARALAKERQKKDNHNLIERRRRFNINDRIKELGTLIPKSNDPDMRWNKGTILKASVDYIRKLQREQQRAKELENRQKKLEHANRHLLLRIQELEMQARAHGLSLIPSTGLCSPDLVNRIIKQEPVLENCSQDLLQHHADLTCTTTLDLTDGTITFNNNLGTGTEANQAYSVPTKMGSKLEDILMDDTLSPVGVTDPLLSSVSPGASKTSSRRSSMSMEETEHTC
Large screens that a line does not name were inactive; ! = not active in a repeat.

O=C(NCc1cccnc1)c1cccc(-c2ccc(N3CCOCC3)nc2)c1	none
COc1cc(NC(=O)CCc2c(C)nc3nc[nH]n3c2=O)cc(OC)c1	none
Cc1cc(CNC(=S)Nc2ccc(F)cc2F)nn1C	none
COc1cccc(/C=C2/SC(=S)N(CCCC(=O)O)C2=O)c1OC	TEAD-YAP inh 80
Cc1cccc(N(C(=O)Oc2ccccc2)S(=O)(=O)c2ccc3c(c2)oc(=O)n3C(=O)Oc2ccccc2)c1	none
COc1ccc(-c2csc3ncnc(Cl)c23)cc1OC	TEAD-YAP inh 33.9
O=c1c(O)cccc2cc(O)c(O)c(O)c12	MITF inh 90
COc1ccc(OC)c(N=C(C)c2c(C)[nH]n(-c3nc4ccccc4s3)c2=O)c1	none
CC(C)CNC(=O)c1ccc2c(c1)CC(c1nc3ncc(-c4ccnc(N)n4)cc3[nH]1)CO2 (stereo not given)	none
CCOc1ccc(N(C(C)C(=O)Nc2ccccc2C(=O)OC)S(C)(=O)=O)cc1 (stereo not given)	TEAD-YAP inh 35
COc1ccc(C(=O)N2CCN(C)CC2)cc1[N+](=O)[O-]	none
COc1ccccc1N1CCN(CCCCCCN)CC1	none
C=CCn1cc(CN2CCc3nc(C)[nH]c(=O)c3C2)c2ccccc21	none
COc1ccc2cc3cc(C(=O)NC4CCN(Cc5ccccc5)CC4)oc3nc2c1	TEAD-YAP inh 90
Cc1cc(C=C2C(=O)N(C)C(=S)N(C)C2=O)c(C)n1-c1ccc(Cl)c(C(=O)O)c1	MITF inh 68
O=C1C2C(c3ccccc3)OC3(C(=O)c4ccccc4C3=O)C2C(=O)N1c1ccccc1 (stereo not given)	none
Cc1cc(OCC(=O)Nc2nccs2)ccc1C(C)C	TEAD-YAP inh 61.1
COc1ccc(N2CCN(C(=O)c3sc4nc5ccc(OC)cc5cc4c3N)CC2)cc1	MITF inh 70
COc1cc2nc(CN3CCN(c4ccccn4)CC3)[nH]c(=O)c2cc1OC	TEAD-YAP inh 73
c1ccc(N2CCN(c3nc(Nc4ccc(N5CCOCC5)cc4)c4ncn(C5CCCCC5)c4n3)CC2)nc1	MITF inh 51.7
COc1ccc(Nc2cc(N3CCCC3)c3noc4c3c2C(=O)c2ccccc2-4)cc1	none
NC(=O)c1ccc[n+](CC(=O)Nc2ccccc2F)c1	none
Cc1ccc(C(=O)Cn2c3ccccc3n3nc(C)nc23)cc1	TEAD-YAP inh 47
CCOC(=O)N1CCC(NS(=O)(=O)c2ccc3[nH]c4c(c3c2)CCCC4)CC1	TEAD-YAP inh 57
O=S(=O)(c1ccc(Cl)cc1)N1CCN(Cc2cccnc2)CC1	none
COc1ccc(/C(C)=N\NC(=O)c2ccccc2O)c(OC)c1	TEAD-YAP inh 85
CCN(CC)C(=O)C1CCCN(c2nc(NCCc3ccc(OC)cc3)c3ncn(-c4ccsc4)c3n2)C1 (stereo not given)	TEAD-YAP inh 33
Cc1ccc(-n2nc(C)c(NC(=O)CCl)c2C)cc1C	TEAD-YAP inh 45
O=C1c2cccnc2C(=O)N1Cc1ccc(F)cc1S(=O)(=O)N1CCOCC1	none
C/C(=C\C(=O)O)C(=O)Nc1ccc(N2CCOCC2)cc1	MITF inh 53
COc1cccc2c1OC(c1ccc(F)c(F)c1)N1N=C(c3ccc(C)o3)CC21 (stereo not given)	TEAD-YAP inh 33
COc1cc(OC)c(OC)cc1CNc1nc(C)c(-c2ccn(CCO)n2)s1	TEAD-YAP inh 37
COc1ccc(OCCCCOc2ccc([N+](=O)[O-])cc2)cc1	none
CC(=O)Nc1cc(C)nn1-c1nc2ccccc2[nH]1	none
COc1cc(NC(=O)c2cc(-c3cccs3)on2)cc(OC)c1OC	TEAD-YAP inh 36
Nc1c(Cl)cc(N2C(=O)C3CCCCC3C2=O)cc1Cl (stereo not given)	none
O=C(NCC1COc2ccccc2O1)c1cnc(N2CCN(c3ncccn3)CC2)c2ccccc12 (stereo not given)	none
C=C(C)c1cccc(C(C)(C)NC(=O)Nc2ccc(C(C)=O)cc2)c1	none
COc1ccc(C(=O)c2sc3nc(C4CC4)cc(-c4ccc(OC)cc4)c3c2N)cc1	none
CN1C(=O)c2ccc(NC(=O)COc3ccc(Cl)cc3)cc2C1=O	none
Cc1cc(C)cc(NS(=O)(=O)c2ccc3c4c2CC(=O)N4CC(C)S3)c1 (stereo not given)	TEAD-YAP inh 34
O=C(Nc1ccc(Nc2ccccc2)cc1)c1ccc(C(=O)c2ccccc2)o1	TEAD-YAP inh 43
COC(=O)C1=CN(Cc2ccc(OC)c(OC)c2)C=C(C(=O)OC)C1c1ccc(Br)cc1	FBW7 act 1.9
N#Cc1c(-n2ncnc2-c2cccs2)sc2c1CCCCC2	TEAD-YAP inh 64
Oc1ccc(CCNc2ncnc3nc(Nc4ccc5ncccc5c4)[nH]c23)cc1	none
CS(=O)(=O)N1CCN(C(=S)NCc2ccc(F)cc2)CC1	none
CCCS(=O)(=O)c1ncc(Cl)c(C(=O)Nc2ccc(OC)cc2)n1	TEAD-YAP inh 34
Cc1cc(C)cc(CSCC(=O)Nc2cccc(Cl)c2C)c1	none
O=C(CN1C(=O)COc2cc(S(=O)(=O)N3CCCCC3)ccc21)NC1CCCCCC1	none
CCOC(=O)c1sc(N)c(C(=O)Nc2ccccc2OC)c1C	TEAD-YAP inh 54
C[C@H]1NC(=O)[C@H]2CN(Cc3cccc(F)c3)CCN2C1=O	none
CCOCc1cc(CN2CCN(c3ccccc3OC)CC2)c(O)c2ncccc12	MITF inh 91
CCOC(=O)c1cnn(-c2nc3ccccc3[nH]2)c1N	TEAD-YAP inh 42
Cc1ccc2nc(-c3ccc(O)c(O)c3)cn2c1	TEAD-YAP inh 54
O=C(N/N=C/c1ccc(O)cc1)c1cccs1	none
COc1ccc(CCNc2nc(Nc3cnccn3)nc3c2ncn3-c2ccsc2)cc1	none
O=C(O)/C=C/c1ccc(OCc2ccccc2)cc1	none
NC(=O)c1ccccc1Nc1cc(NC(=O)Cc2ccc(F)cc2)ncc1Cl	TEAD-YAP inh 81.4
N#Cc1ccccc1S(=O)(=O)Nc1ccccc1NS(=O)(=O)c1ccc(F)cc1	none
COc1cc(NC(=O)c2cnc(N3CCc4ccccc4C3)s2)cc(OC)c1OC	TEAD-YAP inh 42
O=C(Cc1cn(Cc2ccc(Cl)cc2)c2ccccc12)NC1CC1	none
NNc1nncc2ccccc12	TEAD-YAP inh 37!
c1csc(CNc2ccc(-c3nc4ccccc4s3)cc2)c1	TEAD-YAP inh 85.9
CCC(C)n1c(SCc2c(F)cccc2Cl)nc2ccsc2c1=O (stereo not given)	none
Fc1ccccc1C1CC(c2ccccc2)=NN1c1ccccc1 (stereo not given)	FBW7 act 3.3
CC(=NCCCN1CCOCC1)c1c(C)[nH]n(-c2nc3ccccc3s2)c1=O	TEAD-YAP inh 32.9!
O=C(NCCN1CCOCC1)c1ccc([N+](=O)[O-])cc1Cl	none
CCN(CC)S(=O)(=O)c1cc(C(=O)Nc2cccc(O)c2)ccc1C	TEAD-YAP inh 85
Cc1ccc(C)c(N2CCN(C(=O)CN3C(=O)CCc4ccccc43)CC2)c1	none
Cc1ccc2oc(-c3ccc(Cl)c(N)c3)nc2c1	TEAD-YAP inh 68
